Reference: PubChem BioAssay (EPA / NIEHS)
Active and inactive are the calls of the source. The calls were made as follows: active = hit-call score of the fitted dose curve at least 0.9, where 1 is the maximum; inactive = score below 0.9.

These compounds were tested on Vascular cell adhesion molecule 1 (VCAM1), VCAM1 (gene 7412) (assay: BSK_LPS_VCAM1: BioMAP Diversity Plus: LPS Assay for Vascular cell adhesion molecule 1 (VCAM1) Biomarker Activity (AID 2283086)). Conditions: primary human HUVEC with PBMC; actives raise or lower the signal.
Procedure: BSK_LPS is a cell-based, multiplexed-readout assay that uses umbilical vein endothelium and peripheral blood mononuclear cells, a human vascular primary cell co-culture, with measurements taken at 24 hours after chemical dosing in a 96-well plate.BSK_LPS_VCAM1 is an assay component measured in the BSK_LPS assay. It measures VCAM-1 antibody related to regulation of gene expression using ELISA technology.Data from the assay component BSK_LPS_VCAM1 was analyzed into 1 assay endpoint. This assay endpoint, BSK_LPS_VCAM1, was analyzed with bidirectional fitting relative to DMSO as the negative control and baseline of activity. Using a type of binding reporter, gain or loss-of-signal activity can be used to understand changes in the signaling as they relate to the gene VCAM1. Furthermore, this assay endpoint can be referred to as a primary readout, because this assay has produced multiple assay endpoints where this one serves a signaling function. To generalize the intended target to other relatable targets, this assay endpoint is annotated to the cell adhesion molecules intended target family, where the subfamily is Immunoglobulin CAM.
The levels of cell surface (or secreted, indicated by the prefix "s") biomarker endpoints were measured by ELISA. Overt cytotoxicity to cells in confluent adherent cultures (all systems other than the BT system) was assessed by measuring total protein levels using sulforhodamine B (SRB) staining in parallel cultures at the time of biomarker measurements, indicated as SRB endpoints. For proliferation assays for adherent cell types, individual cell types are cultured at sub-confluence and relative cell numbers quantified by SRB staining at time points optimized for each system (48 h: 3C and CASM3C systems; 72 h: BT and HDF3CGF systems; 96 h: SAg system). SRB was performed by staining cells with 0.1% SRB after fixation with 10% TCA and reading wells at 560 nm.Viability and proliferation of PBMC (T cells) was quantified by Alamar Blue reduction for the SAg and BT systems. For PBMC viability (referred to as PBMC Cytotoxicity within the assay endpoint names), cells were plated (75,000/well in a 96-well plate) and then chemical samples added for 1 h before addition of activators, SEB and TSST-1 (20 ng/mL final concentration each). Cells were incubated for 90 h. Then, Alamar Blue (20 uL/well) (Invitrogen, Cat DAL1100) was added for 6 h, and the plates were read with a fluorescence microplate reader at 546/580 nm (excitation/emission). For PBMC proliferation, cells were plated and activated as above but incubated for only 16 h prior to addition of Alamar Blue. Plates were read after 6 h.

Row | SMILES | outcome | AC50
1 | COCC(=O)N(c1c(C)cccc1C)[C@H](C)C(=O)OC | inactive | –
2 | Oc1cc(Cl)c(Cl)cc1Cl | – | 32 µM (active)
3 | CCOP(=O)(OCC)OC(=CCl)c1ccc(Cl)cc1Cl | inactive | –
4 | CCCCOC(=O)COC(=O)c1ccccc1C(=O)OCCCC | inactive | –
5 | CC(C)N(C(=O)CCl)c1ccccc1 | – | 18 µM (active)
6 | Cc1c([N+](=O)[O-])c(C)c([N+](=O)[O-])c(C(C)(C)C)c1[N+](=O)[O-] | inactive | –
7 | N#CCCC(Br)(C#N)CBr (stereo not given) | – | 9.05 µM (active)
8 | CC(C)O.CC(C)O.OCCN(CCO)CCO.OCCN(CCO)CCO.[Ti] | inactive | –
9 | Oc1c(Cl)cc(Cl)cc1Cl | inactive | –
10 | C=CC(Cl)CCl (stereo not given) | inactive | –
11 | Clc1cccc(Cl)c1 | inactive | –
12 | Clc1cccc(Cl)c1Cl | inactive | –
13 | CCOC(=O)CC(=O)CCl | – | 7.27 µM (active)
14 | O=C(O)COc1cc(Cl)c(Cl)cc1Cl | inactive | –
15 | N#Cc1cccnc1 | inactive | –
16 | OCCN(CCO)CCO | inactive | –
17 | CCOP(=O)(OCC)SCCSCC | inactive | –
18 | OC(Cc1ccccc1Cl)(Cn1[nH]cnc1=S)C1(Cl)CC1 (stereo not given) | inactive | –
19 | NC(=O)CCl | inactive | –
20 | OC(Cc1ccccc1Cl)(Cn1cncn1)C1(Cl)CC1 (stereo not given) | inactive | –

Row | SMILES | outcome | AC50
21 | CC(C)=CC1C(C(=O)OCc2cccc(Oc3ccccc3)c2)C1(C)C (stereo not given) | inactive | –
22 | CCC(C)(C#N)N=NC(C)(C#N)CC (stereo not given) | inactive | –
23 | O=S(=O)(C(Cl)(Cl)Cl)C(Cl)(Cl)Cl | – | 2.28 µM (active)
24 | CN(C)C(=S)S | inactive | –
25 | Cc1ccc(OP(=O)(Oc2ccc(C)cc2C)Oc2ccc(C)cc2C)c(C)c1 | inactive | –
26 | COc1ccccc1N | inactive | –
27 | O=C(CCl)NCO | inactive | –
28 | CCCCN(CCCC)C(=S)[S-].CCCCN(CCCC)C(=S)[S-].[Ni+2] | inactive | –
29 | CCOP(=S)(OCC)SCS(=O)(=O)C(C)(C)C | inactive | –
30 | CCCCCCCCCCCCc1cccc(S(=O)(=O)O)c1 | inactive | –
31 | CC(C)(C)c1cc([N+](=O)[O-])cc(C(C)(C)C)c1O | inactive | –
32 | CCOC(=O)C(SP(=S)(OC)OC)c1ccccc1 (stereo not given) | – | 14.6 µM (active)
33 | Cc1cc(Cl)ccc1OC(C)C(=O)O (stereo not given) | inactive | –
34 | c1ccc2sc(SNC3CCCCC3)nc2c1 | inactive | –
35 | O=[N+]([O-])c1cccc2ccccc12 | inactive | –
36 | Cc1cc(Cl)ccc1N | inactive | –
37 | c1ccc(-c2cccc(-c3ccccc3)c2)cc1 | – | 27.3 µM (active)
38 | OCCCCO | inactive | –
39 | Cc1cc(C)cc(C)c1 | inactive | –
40 | Oc1ccc(Cc2ccc(O)cc2)cc1 | inactive | –
